Most compounds without a hit are left out; they make up all but 19% or so of the library.
DT40 TDP1 no CPT – qHTS for Inhibitors of human tyrosyl-DNA phosphodiesterase 1 (TDP1): qHTS in cells in absence of CPT | DT40 Tdp1-/- hTDP1 cells, no CPT, ATP luminescence, 48 h | Potency, µM (doses to about 46.2 µM), hits mostly inhibitors | 420,000 compounds, 15% hits | AID 686978, 2013; also: nearly all actives have a fitted effect of over 55% in size
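Camptothecin absent (DMSO only). Human TDP1-complemented DT40 knockout cells, 400 cells/well, 37 °C for minimum 48 hr; ATP measured via CellTiter-Glo, 30 min dark incubation, luminescence.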
IL1B secr inh – inflammasome signaling inhibition, IL-1 beta readout; THP-1 LPS/ATP IL-1B secretion, AlphaLISA, 16 h; stronger effect = lower value; activity change, % at 57.5 µM; 360,000 compounds, 4.7% hits; AID 743279; in the data active = activity change below about -50%; inconclusive = mostly about -30% to -49%
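Secreted IL-1B measured by AlphaLISA bead assay after 16 h compound exposure of THP-1 cells; compounds (final up to 57.5 uM) added 1 h before LPS (250 ng/mL) and ATP (1.25 mM) stimulation; lower signal means less secretion.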
HT1080-NT tox – kills 2HG-producing HT-1080-NT fibrosarcoma cells. 360,000 compounds, 1.6% hits. HT-1080-NT fibrosarcoma viability, CellTiter-Glo ATP luminescence, 48 h. Potency, µM (highest dose often 46.1 µM), usual class: cytotoxic;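 also: NT is the 2HG producing partner of a matched IDH1 knockdown line; nearly all actives have a fitted effect of over 55% in size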
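Compounds were tested in concentration-response format on HT-1080-NT cells for 48 hours at 37 degrees C. Cell viability came from CellTiter-Glo luminescence; curves were classified by r2, response magnitude and activity.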
TDP1 cell CPT – growth inhibition of DT40 Tdp1-/-;hTDP1 cells with camptothecin (screen for TDP1 inhibitors); chicken DT40 Tdp1-/-;hTDP1 cells + 20 nM CPT, ATP luminescence, 48 h; Potency, µM (series often up to 46.2 µM), most hits filed as inhibitors; 420,000 compounds, 12% hits; AID 686979; also: nearly all actives have a fitted effect of over 55% in size
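Cell growth measured by CellTiter-Glo luminescence after a minimum 48 h, 37 C compound exposure with 20 nM CPT in Tdp1-knockout DT40 cells stably expressing hTDP1, seeded 400/well; qHTS titration format.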
HT1080 IDH1KD tx – HT-1080 IDH1 knockdown cell toxicity (counter line). HT-1080 IDH1 knockdown viability, ATP luminescence, 48 h. Potency, µM (top dose mostly 46.1 µM), usual class: cytotoxic. 360,000 compounds, 2% hits. AID 686971
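Knockdown cells (IDH1KD HT-1080) received compounds 2 h after plating at 750 cells/well and were kept 48 h at 37 °C in 5% FBS RPMI. A CellTiter-Glo luminescence read gave % activity for curve fitting.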
ELG1 DNA repair – blocks ELG1-dependent DNA repair in HEK293T cells; 330,000 compounds, 2.3% hits; Potency, µM (titrated, usually from 46.1 µM), usual class: inhibitors; HEK293T ELG1-luciferase reporter, luminescence, 16 h; DNA damage induced by 5-fluorouridine; also: nearly all actives have a fitted effect of over 55% in size
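Luminescence from the luciferase reporter, measured 30 min after ONE-Glo reagent at room temperature, was the read-out. Beforehand, 2,000 cells per well were exposed for 16 hr at 37 °C to 5-fluorouridine together with compound or vehicle.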
Of the large screens only hits and unclear results are named; the others gave an inactive call. Unless noted, calls follow the shape of the dose curve; as a rule, active = well fitted curve in the direction sought with a large enough effect; inconclusive = small, poorly fitted or top-dose-only effect, or another doubt; inactive = no such curve, though single readings can be large; an effect the other way counts as inactive or inconclusive.

O=C(c1cccc(C(F)(F)F)c1)C1CCCN(Cc2cccn2-c2ccccn2)C1 (configuration not stated)	DT40 TDP1 no CPT 15µM, IL1B secr inh -91, HT1080-NT tox inconclusive, TDP1 cell CPT 15µM, HT1080 IDH1KD tx inconclusive, ELG1 DNA repair inconclusive
C[C@H]1CN([C@@H](C)CO)C(=O)CCCn2nncc2CO[C@@H]1CN(C)S(=O)(=O)c1ccc(-c2ccccc2)cc1	none (no result: ELG1 DNA repair)
Cc1cc(-c2ccc([N+](=O)[O-])cc2)cc(C)n1	none (no result: ELG1 DNA repair)
N/C(=N\OC(=O)c1ccco1)c1ccc(Cl)cc1	ELG1 DNA repair inconclusive
COc1cc(Br)c(/C=C/c2ccc3cccc(O)c3n2)cc1OC	DT40 TDP1 no CPT 13µM, TDP1 cell CPT 11.6µM, ELG1 DNA repair inconclusive
COc1cc(=O)n2c(c1C(=O)NC(C)c1ccco1)CCN(Cc1ccnc3ccccc13)CC2 (configuration not stated)	TDP1 cell CPT inconclusive (no result: IL1B secr inh, HT1080-NT tox, HT1080 IDH1KD tx, ELG1 DNA repair)
O=C(N/N=C/C=C\c1ccccc1[N+](=O)[O-])c1cc(-c2ccccc2)nc2ccccc12	DT40 TDP1 no CPT 14.6µM, TDP1 cell CPT 23.1µM, HT1080 IDH1KD tx inconclusive, ELG1 DNA repair inconclusive
CCCC(=O)NC(NC(=S)Nc1c(C)n(C)n(-c2ccccc2)c1=O)C(Cl)(Cl)Cl (configuration not stated)	DT40 TDP1 no CPT 29µM, TDP1 cell CPT inconclusive
Cc1ccccc1OCC(O)CN(CCO)Cc1ccccc1 (configuration not stated)	HT1080 IDH1KD tx inconclusive
Cc1cc(C)c(C#N)c(SCC(=O)CC(=O)OC(C)C)n1	TDP1 cell CPT inconclusive
Cc1ccc(NC(=O)CSc2nc(=O)n(Cc3cccnc3)c3c2CCC3)cc1F	DT40 TDP1 no CPT inconclusive (no result: IL1B secr inh, HT1080-NT tox, HT1080 IDH1KD tx, ELG1 DNA repair)
O=C(NC1CCCCC1)C(c1ccc2ncccc2c1)N(Cc1ccccc1)C(=O)c1cccs1 (configuration not stated)	DT40 TDP1 no CPT 18µM, IL1B secr inh -69, HT1080-NT tox inconclusive, TDP1 cell CPT inconclusive, HT1080 IDH1KD tx inconclusive
CCn1cc(C(=O)O)c(=O)c2cc(F)c(N3CCN(C(=S)NC(=O)c4ccccc4Br)CC3)cc21	DT40 TDP1 no CPT 21µM, TDP1 cell CPT inconclusive
O=C(Nc1ccc2[nH]c3c(c2c1)CCCC3)c1ccco1	DT40 TDP1 no CPT 21µM, TDP1 cell CPT inconclusive, ELG1 DNA repair 4.5µM
O=C(N/N=C/c1cccc(O)c1)c1csc2ccccc12	DT40 TDP1 no CPT 0.651µM, TDP1 cell CPT inconclusive, ELG1 DNA repair inconclusive
Cc1ccc(N(C)C(=O)C2CCN(S(=O)(=O)c3c(C)noc3/C=C/c3c(C)cc(C)cc3C)CC2)cc1	DT40 TDP1 no CPT 20.6µM, TDP1 cell CPT inconclusive (no result: IL1B secr inh, HT1080-NT tox, HT1080 IDH1KD tx, ELG1 DNA repair)
O=C(c1cccc(C(F)(F)F)c1)C1CCCN(Cc2cccc(OCCO)c2)C1 (configuration not stated)	DT40 TDP1 no CPT 10µM, IL1B secr inh -62, TDP1 cell CPT inconclusive
CCOc1ccc(-c2cn(-c3ccccc3OC)c(=S)[nH]2)cc1	DT40 TDP1 no CPT 18.4µM, HT1080-NT tox inconclusive, TDP1 cell CPT inconclusive, HT1080 IDH1KD tx 25.9µM
O=C(COC(=O)c1ccccc1-n1cnnn1)c1ccc(F)c(F)c1	ELG1 DNA repair inconclusive
CCC(=O)Nc1nc(C)c(-c2csc(Nc3ccc(C(=O)O)cc3)n2)s1	none
O=[N+]([O-])c1cccc(S(=O)(=O)[N-]c2nc3ccccc3nc2-n2cc[n+](Cc3ccccc3)c2)c1	HT1080-NT tox inconclusive, HT1080 IDH1KD tx inconclusive
COc1cccc(C(O)c2ncc(-c3cccc(C(F)(F)F)c3)[nH]2)c1 (configuration not stated)	DT40 TDP1 no CPT inconclusive, HT1080-NT tox inconclusive, TDP1 cell CPT inconclusive (no result: ELG1 DNA repair)

Bioassay records (PubChem BioAssay)
